In article PMC13083723 (Patterns, 2026):
In all, about 5,400 compounds went through this assay and about 190 (3.5%) showed an effect of 50% or more. What follows is part of a selection rich in strong results, with near analogues and random picks from the rest. Positions of bridges follow the written chain, without caps; N, C: chain ends. Non-standard residues stand in square brackets, D forms with d. Residues, ends and D or L forms follow the SMILES beside them. *: point of attachment. NMeF = CN[C@@H](Cc1ccccc1)C(=O)O; X1 = CCC(C)C(N)C1=NC(C(=O)*)CS1; dOrn = NCCC[C@@H](N)C(=O)O

What follows are molecules tested on Vero-E6 (assay: primary screen, phospholipidosis by LipidTOX staining; higher = more effect of the substance). Settings: 10 µM.
Outline: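 Single-concentration screen at 10 μM, with DMSO 0.1 v/v % and amiodarone 10 μM as controls. Read-out is LipidTOX Red phospholipid staining, which tolerates aldehyde fixation, in Vero-E6 cells.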

Row | SMILES | result_ITMP [%]
1 | Cc1c(S(=O)(=O)[O-])oc2c1C(=O)C(=O)c1c-2ccc2c1CCCC2(C)C | -1.56
2 | O=C(CCc1ccncc1)NNC(=O)N1Cc2ccccc2Oc2ccc(Cl)cc21 | -1.3
3 | O=C1[N-]C(=O)C(c2ccccc2)(c2ccccc2)N1 | -1.89
4 | Cc1ncc(COP(=O)([O-])O)c(CN(CCN(CC(=O)[O-])Cc2c(COP(=O)(O)O)cnc(C)c2[O-])CC(=O)[O-])c1[O-].[Mn+2] | -10.5
5 | O=C([O-])Cc1ccccc1Nc1c(Cl)cccc1Cl | -2.2
6 | c1cc(Nc2cc(C3CC3)n[nH]2)nc(Nc2ccc3nc[nH]c3c2)n1 | -1.4
7 | COc1cc2c(Oc3ccc(NC(=O)C4(C(=O)Nc5ccc(F)cc5)CC4)cc3F)ccnc2cc1OCCCN1CCOCC1 | 80.1
8 | O=S(=O)([O-])CC(S)CS (centres unmarked) | -3.17
9 | C=CC(=O)Nc1cccc(Oc2nc(Nc3ccc(N4CCN(C)CC4)cc3OC)ncc2Cl)c1 | -1.32
10 | CN1C2CC[C@@H]1C[C@@H](OC(=O)[C@H](CO)c1ccccc1)C2 | -4.79
11 | CNCc1ccc(C)c(NC(=O)c2ccc(Nc3nc(-c4ccccc4)c4ccccc4n3)cc2)c1 | 67.4
12 | COc1cc2c(cc1O)C(CCc1ccc(Cl)cc1)N(C)CC2 (centres unmarked) | 64
13 | CN(C)CCCn1cc(C2=C(c3c[nH]c4ccccc34)C(=O)NC2=O)c2ccccc21 | -0.11
14 | Cc1ccc(CC2(O)CCN(CCOc3ccc(O)cc3)CC2)cc1 | -3.85
15 | CN(C)c1ccc2nc3ccc(N(C)C)cc3[s+]c2c1 | 5.81
16 | COc1cc(N)c(Cl)cc1C(=O)OCCCN1CCCCC1 | 0.68
17 | Nc1c(CC(=O)[O-])cccc1C(=O)c1ccccc1 | -2.23
18 | CC/C(=C(\c1ccccc1)c1ccc(OCCN(C)C)cc1)c1ccccc1 | 49.4
19 | Nc1nc2c(c(N3CCNCC3)n1)CCC1=C2[C@@H]2CCCC[C@@H]2O1 | 70.7

Row | SMILES | result_ITMP [%]
20 | CCC(C)CNCC(=O)N1CCc2sccc2C1COc1cccc(C)c1 (centres unmarked) | 57.8
21 | COc1ccc2c(c1)CN(C)CC2c1ccc(Cl)c(Cl)c1 (centres unmarked) | 12.7
22 | CCN(CC)C(C)CN1c2ccccc2Sc2ccccc21 (centres unmarked) | 63.9
23 | O=C(O)c1ccccc1-c1ccc(C(F)(F)F)cc1 | -4.47
24 | Cc1ccc(S(=O)(=O)[N-]Cl)cc1 | -2.26
25 | COc1ccc(NC(=O)c2ccc(-c3ccc(-c4noc(C)n4)cc3C)cc2)cc1OCCN(C)C | 81.5
26 | CC[C@H](C)[C@H](NC(=O)[C@H](CCC(=O)O)NC(=O)[C@H](CCC(=O)O)NC(=O)[C@H](Cc1ccccc1)NC(=O)[C@H](CC(=O)O)NC(=O)CNC(=O)[C@H](CC(N)=O)NC(=O)CNC(=O)CNC(=O)CNC(=O)CNC(=O)[C@@H]1CCCN1C(=O)[C@H](CCCNC(=N)N)NC(=O)[C@@H]1CCCN1C(=O)[C@H](N)Cc1ccccc1)C(=O)N1CCC[C@H]1C(=O)N[C@@H](CCC(=O)O)C(=O)N[C@@H](CCC(=O)O)C(=O)N[C@@H](Cc1ccc(O)cc1)C(=O)N[C@@H](CC(C)C)C(=O)O | 0.65
27 | Cc1cccc(C)c1NC(=O)CN1CCCCCC1 | -0.91
28 | CC[C@@]1(C2O[C@@H](C3O[C@@](O)(CO)[C@H](C)C[C@@H]3C)C[C@@H]2C)CC[C@H]([C@]2(C)CCC3(C[C@H](O)[C@@H](C)[C@@H]([C@H](C)[C@@H](OC)[C@H](C)C(=O)[O-])O3)O2)O1 (some centres unmarked) | -2.43
29 | CC(C)(C)C(=O)CN1C(=O)[C@H](NC(=O)Nc2cccc(C(=O)O)c2)CN(C2CCCCC2)c2ccccc21 | -0.97
30 | COc1cc(N2CCC(N)CC2)ccc1Nc1ncc(Cl)c(-c2c[nH]c3ccccc23)n1 | 15.8
31 | CSCC[C@H](NC(=O)[C@H](CC(C)C)NC(=O)[C@@H](Cc1c[nH]c2ccccc12)NC(=O)[C@H](Cc1ccccc1)N(C)C(=O)[C@@H](Cc1c[nH]c2ccccc12)NC(=O)[C@@H](N)CCCN=C(N)N)C(N)=O (H-R[dW][NMeF][dW]LM-NH2) | -1.85
32 | Cc1ccc(C(=O)N(CCCN)[C@@H](c2oc3cc(Cl)ccc3c(=O)c2Cc2ccccc2)C(C)C)cc1 | 92.7
33 | CC(=O)C1=C(O)[C@]2(C)C(=CC1=O)Oc1c(C(C)=O)c(O)c(C)c(O)c12 | -3.21
34 | CCCCCS(=O)(=O)CCCCCCCCCCn1c(-c2ccc(O)cc2)c(C)c2cc(O)ccc21 | -3.27
35 | COc1ccc(OCC2c3cc(OC)c(OC)cc3CCN2C(=O)c2cccc(Cl)c2)cc1 (centres unmarked) | -4.92
36 | C/C(=N\NC(=S)NNC(=S)Nc1ccccc1Cl)c1ccccn1 | -0.18
37 | CCC(C)C(N)C1=NC(C(=O)N[C@@H](CC(C)C)C(=O)N[C@H](CCC(=O)[O-])C(=O)N[C@H](C(=O)N[C@H]2CCCCNC(=O)[C@H](CC(N)=O)NC(=O)[C@@H](CC(=O)[O-])NC(=O)[C@@H](Cc3cnc[nH]3)NC(=O)[C@@H](Cc3ccccc3)NC(=O)[C@@H]([C@H](C)CC)NC(=O)[C@@H](CCCN)NC2=O)[C@@H](C)CC)CS1 (some centres unmarked) (X1-L[dE]IK[dOrn][dI][dF][dH][dD]N; lactam 4-C) | -3.81
38 | COc1cc2ncnc(Nc3ccc(F)c(Cl)c3)c2cc1OCCCN1CCOCC1 | -1.05
